# Compound activity as filed in PubChem.
# Rab9 prom act: Rab9 promoter activation; Potency, µM (highest dose often 9.22 µM), without a hit: at the highest dose activation, negative = inhibition, usual class: activators; AID 485297; 320,000 compounds, 2.8% hits; Huh7 Rab9 promoter-luciferase reporter, luminescence, 24 h; further: % of control where 0% means no effect; nearly all actives have a fitted effect of over 60% in size
#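 Measured in stably transfected Huh7 cells bearing a Rab9 promoter–luciferase construct: 24 h compound treatment at 37 °C, followed by luminescence detection.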
# NPC1 promoter act: activates the NPC1 promoter. 320,000 compounds, 2.4% hits. Huh7 NPC1 promoter luciferase reporter, 24 h. Potency, µM (doses to about 9.22 µM), for inactives: at the highest dose activation, hits mostly activators; further: % of control where 0% means no effect; nearly all actives have a fitted effect of over 60% in size
#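 In 1536-well qHTS, Huh7 cells harboring an NPC1 promoter–luciferase construct received compound for 24 h; activation was quantified by luminescence following luciferase reagent addition.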
# ELG1 genotoxic: genotoxicity induction in ELG1-luciferase HEK293T cells; HEK293T ELG1-luciferase reporter, luminescence, 16 h; Potency, µM (highest dose often 46 µM), inactives show at the top dose activity change, positive = activation, hits mostly activators; 330,000 compounds, 1.3% hits; AID 504466; further: % of control where 0% means no effect; nearly all actives have a fitted effect of over 60% in size
#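 DMSO vehicle served as control against compound-treated ELG1-luciferase HEK293T cells; exposure lasted 16 hr at 37 °C and 5% CO2, followed by ONE-Glo luminescence detection after 30 min.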
# SMN2 splice up: SMN2 splice variant enhancement; HEK293 SMN2-luciferase splicing reporter, luminescence, 30-36 h; Potency, µM (highest dose often 46.1 µM), inactives show top-dose activity change, positive = activation, hits mostly activators; 210,000 compounds, 2.8% hits; AID 1458; further: % of control where 0% means no effect; nearly all actives have a fitted effect of over 55% in size
#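 HEK293 cells carry an SMN2 minigene-luciferase reporter in which exon 7 inclusion puts luciferase in frame. Cells were seeded at 2000 cells/well, attached for 10-12 hours, then exposed to compounds for 30-36 hours at 37C before ONE-Glo luminescence.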
# FLuc counter: inhibits or activates purified firefly luciferase, miR-21 counter-screen; P08659; purified FLuc, Km substrates, luminescence inhibition; Potency, µM (highest dose often 57.5 µM), inactives show top-dose activity change, negative = inhibition, most hits filed as inhibitors; 360,000 compounds, 6.9% hits; AID 588342;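 further: plate controls were vehicle for no effect and reference inhibitor for full effect; nearly all actives have a fitted effect of over 55% in size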
# Target sequence (P08659 whole entry, looked up): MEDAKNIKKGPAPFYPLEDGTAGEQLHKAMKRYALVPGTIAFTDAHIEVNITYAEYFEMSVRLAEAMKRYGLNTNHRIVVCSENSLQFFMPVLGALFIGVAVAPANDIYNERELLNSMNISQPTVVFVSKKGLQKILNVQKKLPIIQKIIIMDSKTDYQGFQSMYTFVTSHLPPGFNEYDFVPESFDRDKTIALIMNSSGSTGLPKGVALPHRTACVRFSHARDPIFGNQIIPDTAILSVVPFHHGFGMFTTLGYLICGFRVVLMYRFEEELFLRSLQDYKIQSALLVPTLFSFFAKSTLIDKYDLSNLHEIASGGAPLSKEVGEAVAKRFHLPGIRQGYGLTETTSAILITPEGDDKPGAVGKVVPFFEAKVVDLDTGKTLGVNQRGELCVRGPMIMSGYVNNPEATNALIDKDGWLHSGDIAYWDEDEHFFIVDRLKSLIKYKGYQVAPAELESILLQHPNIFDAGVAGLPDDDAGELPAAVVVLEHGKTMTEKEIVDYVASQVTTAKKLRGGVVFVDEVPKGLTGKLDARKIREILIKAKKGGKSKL
#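 Purified P. pyralis luciferase, 10 nM final, with Km-level 10 uM D-luciferin and 10 uM ATP in 50 mM Tris acetate pH 7.5, 10 mM Mg acetate, 0.01% Tween-20, 0.05% BSA; 6-point qHTS titration about 60 µM downward; luminescence read.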
# Numbers without * were called inactive; ? = inconclusive; . = no result given; [ ] = another dose, or the depositor's remark. Rows were chosen to be rich in hits. Some 7.5% of all compounds tested hit in one or more screens of this group. The call rests on the fitted dose curve; in most records, active means well fitted curve in the direction sought with a large enough effect; inconclusive means small, poorly fitted or top-dose-only effect, or another doubt; inactive means no such curve, though single readings can be large; an effect the other way counts as inactive or inconclusive. Potency means the concentration at half of the fitted maximal effect.
SMILES,Rab9 prom act,NPC1 promoter act,ELG1 genotoxic,SMN2 splice up,FLuc counter
Cc1nc(NC(=O)/C=C/c2ccccc2)sc1C(=O)Nc1ccccc1Cl,-6%,1%,12%,13%,12µM*
Cc1cc(N/C=C/C(=O)c2ccccc2)ccc1Br,3.2µM*,?,?,.,0.48µM*
CCN1c2ccccc2-c2nc3ccccc3n2C1c1ccco1 (configuration not stated),4%,0%,-6%,-18%,3%
O=C1CCCC(O)=C1N=Nc1ccc2c(c1)OCO2,3.2µM*,?,16µM*,16µM*,9.5µM*
O=C(Nc1ccccc1N1CCOCC1)c1ccc(N2CCOCC2)c([N+](=O)[O-])c1,-1%,-3%,-13%,21%,?
N#C/C(=C\c1ccc(OCc2ccc(C(=O)O)cc2)cc1)C(=O)N1CCOCC1,2.8µM*,?,?,1.6µM*,17µM*
CCOc1ccc2nc(NC(=O)C3CCN(C(=O)c4ccco4)CC3)sc2c1,?,?,?,.,15µM*
CCCN1Cc2cccc(C(=O)Nc3cccc(C(=O)OCC)c3)c2C1=O,.,.,.,-5%,?
Cc1ccc(CNC(=O)c2ccc(N3CCCC3)c(NC(=O)Nc3ccc(C)cc3)c2)cc1,.,.,.,.,4%
O=C(O)Cc1csc(Nc2cccc(Cl)c2)n1,2%,-3%,3%,12%,-6%
CCCCc1ccc(-c2ccc(C)cc2O)nc1,0.63µM*,0.5µM*,1.5µM*,22µM*,0.43µM*
C[C@H](CO)N1C[C@H](C)[C@@H](CN(C)C)Oc2c(NS(=O)(=O)c3cccs3)cccc2C1=O,.,.,1%,.,.
O=C(COC(=O)Cc1ccc(Br)cc1)Nc1ccc(Cl)cn1,.,.,-2%,.,.
S=C(NCc1ccco1)Nc1cc(-c2ccccc2)[nH]n1,1%,7%,7%,10%,?
Cc1cc(C)cc(C(=O)Nc2nnc(SCC(=O)NCC3CCCO3)s2)c1 (configuration not stated),4%,1%,4%,.,?
CC(=O)Nc1ccc2nc(SCC(=O)Nc3ccc(N4CCOCC4)c(Cl)c3)sc2c1,?,?,0%,?,8.5µM*
Nc1c(C(=O)Nc2ccccc2)sc2ncc([N+](=O)[O-])cc12,?,?,9%,.,2%
O=C(c1ccc(CS(=O)c2cccc(Cl)c2)o1)N1CCN(c2ccccn2)CC1 (configuration not stated),-6%,-9%,0%[9.26 µM],.,1%
COc1ccc(Nc2cc(C(=O)NCc3ccccc3)c3ccccc3n2)c(OC)c1,.,.,.,-1%,8.5µM*
Cn1nc(C(=O)Nc2ccc3c(c2)OCCO3)cc1C(=O)O,-5%,3%,13%,-1%,9.5µM*
O=C(CCSc1ccccn1)c1ccccc1,-2%,-1%,-2%,3%,6µM*
O=C(CSc1ncccc1-c1nc2ccccc2[nH]1)NC1CC1,-11%,0%,3%,17%,?
Cc1ccc(N(C)S(=O)(=O)c2ccc(-c3coc(C)n3)cc2)cc1,.,.,.,.,-16%
CCCN1C=CC(=C/C=C(\C#N)C(=O)OCC)C=C1,4µM*,4µM*,?,14µM*,6µM*
O=C1C2C3C=CC(C3)C2C(=O)N1/N=C/c1cc(Br)cc([N+](=O)[O-])c1O (configuration not stated),-5%,-4%,11%,-16%,19µM*
SMILES,Rab9 prom act,NPC1 promoter act,ELG1 genotoxic,SMN2 splice up,FLuc counter
O=C(NNc1nc2cc3c(cc2s1)OCCO3)c1ccccc1,?,?,?,20µM*,9.5µM*
CN(C)/C=N/c1sc2c(c1C#N)CCC2,1%,9%,5%,-29%,-9%
CCC1(c2ccc(F)cc2)NC(=O)N(CC(=O)NCc2ccccc2Cl)C1=O (configuration not stated),-6%[1.84 µM],0%,-2%,.,0%
O=C(/C=C/c1cccs1)c1ccc(N2CCOCC2)cc1,2.2µM*,3.5µM*,?,255%,0.24µM*
O=C(Nc1nc2cc3c(cc2s1)OCO3)C1CC1,28%,?,9%,.,?
COC(=O)CCC(=O)Nc1ccc(N=Nc2ccccc2)cc1,?,27%,?,?,21µM*
CCOc1ccc2oc(C(=O)Nc3ccc(N4CCOCC4)cc3)c(C)c2c1,.,.,.,-30%,13µM*
CN(C(=O)CSc1nnc(-c2cccnc2)o1)C1CCCCC1,-1%,-1%,1%,.,-2%
COc1ccc(/C=C2\SC(=S)N(CCC(=O)Nc3ccc(C(=O)O)cc3)C2=O)cc1,0%,12%,?,.,3µM*
COC(=O)[C@H](Cc1ccccc1)NC(=O)NCc1ccc(C)cc1,-7%,4%,0%,.,21µM*
COc1ccc(Cn2c(SCc3ccc(C(=O)NCc4ccccc4F)cc3)nc3cccnc32)cc1,.,.,.,-15%,-19%
COc1ccccc1NC(=O)Nc1ccc(CC#N)cc1,?,?,?,.,21µM*
CCOC(=O)c1ccc(NC(=O)N2CCCCC2)cc1,3.2µM*,2.5µM*,10µM*,?,13µM*
Cc1nn(CCc2n[nH]c(=S)n2C2CCCCC2)c(C)c1Br,3%,0%,-3%,?,10%
CCNc1ncc2nc(-c3ccc(F)cc3)c(=O)n(CCC#N)c2n1,.,.,.,-10%,.
Cc1nn(C)c(C(=O)Nc2ccc3c(c2)OCO3)c1[N+](=O)[O-],-6%,2%,3%,.,?
NC(N)=Nc1nc(C2COc3ccccc3O2)cs1 (configuration not stated),1.3µM*,1.6µM*,?,4.5µM*,3.4µM*
COc1cccc(-c2nn(-c3ccccc3)cc2/C=C\C(=O)c2cccs2)c1,-48%,-2%,-5%,-74%,7.6µM*
Cc1ccc(-n2nc3ccc(NC(=S)NC(=O)/C=C/c4ccco4)cc3n2)cc1,1%,14%,?,?,-5%
CC(=O)Nc1ccc(/C=C/c2nc3ccccc3o2)cc1,0.45µM*,2.2µM*,?,.,4.8µM*
Cc1ccc(NC(=O)c2cc(C)on2)cc1,1.4µM*,1.4µM*,?,.,6.7µM*
COC(=O)CNC(=O)CSc1ccccn1,-6%,0%,0%,.,-4%
COc1ccccc1CNC(=O)c1cnn2c(C)c(Cc3ccc(F)cc3)c(C)nc12,.,.,.,.,2%
COc1ccc(/C=C2/N=C(c3cccs3)OC2=O)cc1OC(C)C,0%,2%,-11%,12%,6.7µM*
COc1ccc(-c2cc(C(=O)Nc3ccc(C)c(N)c3)c3ccccc3n2)cc1,15%,23%,5%,.,5.4µM*
